Drawing on PubChem BioAssay AID1626 (SRMLSC, 2009), this text covers inhibition for 25 compounds.

About 2,000 (0.91%) of roughly 220,000 compounds were called active. Another 2% or so got no clear call; they are omitted. A selection follows. Results with a measured potency or affinity are listed apart. Values without a mark were called inactive. No stated cut-off is given here; in the data, inconclusive means inhibition above about 80% without an active follow-up result; inactive means below that; test concentration not stated here.

The assay can be described thus: M. tuberculosis H37Rv growth inhibitors, H37Rv strain (AID 1626).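 Further: bacteria incubated seven days before Alamar blue readout; 0% = bacteria only wells and 100% = bacteria with antibiotic wells.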 Conditions: hits give high values, concentration not given here.
Take `CCN(CC)c1nc2ccccc2[nH]c1=O`: the inhibition is -5.3%. With `COc1ccc(C(=O)N/N=C/c2sc(=O)n(Cc3cccc(C(=O)O)c3)c2Cl)cc1`, the inhibition is -6.32%.

As to `O=C(NCc1cccc(Br)c1)C1CC(c2ccc(C(F)(F)F)cc2)=NO1` (stereo not given), the inhibition was 18.7%. `O=C1/C(=C/c2ccc([N+](=O)[O-])cc2)C=C(c2ccccc2)N1c1ccccc1`: the inhibition was -2.05%. For `O=C(O)c1cccc(N2C(=O)/C(=C/c3ccc([N+](=O)[O-])cc3)C=C2c2ccccc2)c1`, the inhibition was 1.03%. Regarding `COCCCNC(=O)c1ccc(CS(=O)(=O)c2ccc(Br)cc2)o1`, the inhibition was -8.42%.

As for `Cc1nc(CNC(=O)CC2C(=O)NCCN2Cc2cccc(Oc3ccccc3)c2)cs1` (stereo not given), the inhibition was -3.5%. With `COc1cc2c(cc1OC)C(C)N(C(C)=O)CC2` (stereo not given), the inhibition was -6.23%. For the compound `COC(=O)c1sccc1NC(=O)c1sccc1C`, the inhibition is 0.49%.

On to `Cc1cc(C)c(NC(=O)c2cn3c4c(c(N5CCN(C)CC5)c(F)cc4c2=O)OCC3C)c(C)c1` (stereo not given), for which the inhibition was 9.11%.

As for `CCCCOc1ccc(C(=O)Nc2ccc(N3CCN(C)CC3)cc2)cc1`, the inhibition was 16.1%. Take `COc1ccc(CCC(=O)Nc2cccc(Cl)c2)cc1`: the inhibition was 10.2%. Take `Cc1nc2c(C)cccc2cc1C(=O)N/N=C/c1ccc(C(=O)O)cc1`: the inhibition is -1.57%.

For the compound `O=C(/C=C/c1cccs1)Nc1ccc([N+](=O)[O-])cc1`, the inhibition is 4.49%. `Cc1cc(C)cc(NC(=O)/C=C/c2ccc([N+](=O)[O-])s2)c1`: the inhibition was 15.5%. Under `Cc1ccc(NC(C)C(=O)N/N=C/c2ccc([N+](=O)[O-])s2)cc1` (stereo not given) stands 75%; under `COC(=O)c1cccc(NC(=O)/C=C/c2cccc([N+](=O)[O-])c2)c1`, -2.96%. With `Cc1ccc(NC(=O)/C=C/c2cccs2)c([N+](=O)[O-])c1`, the inhibition was -6.44%. In the case of `COC(=O)c1cccc(NC(=O)/C=C/c2ccc([N+](=O)[O-])cc2)c1`, the inhibition is 3.4%.

On to `CCCC(c1nnnn1C(C)(C)C)N1CCN(Cc2ccccc2OC)CC1` (stereo not given), for which the inhibition is -3.31%.

Regarding `CCOC(=O)c1[nH]c(C)c(C(=O)NCc2cccnc2)c1C`, the inhibition is -1.85%. In the case of `O=C(NCc1ccccn1)c1ccc(Cl)c(S(=O)(=O)Nc2ccccc2C(=O)NCc2ccccn2)c1` it was -4.28%. As to `CCN1CCN(C(=O)c2cn(CCOC)c(=O)c3c2c2ccccc2n3C)CC1`, the inhibition was 2.91%. Take `O=C(CCC1CCCN(C(=O)c2ccsc2)C1)N1CCN(c2ccccn2)CC1` (stereo not given): the inhibition is -1.82%. Consider `COc1cccc(OC)c1C(=O)NC(=S)Nc1ccc2c(c1)OCCO2`, for which the inhibition is 7.64%.
